Measurements reported in PubChem BioAssay.
This is one part of the list. Calls of active or inactive are those of the source.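 How the source made its calls: active means membrane potential signal moves up or down beyond 5 SD from buffer-only wells, on both duplicate plates; inactive means the rest.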

Assay: nonspecific voltage dye response without TRPC6 – cell-based, parental HEK293, counter-screen for TRPC6 modulator project, confirmation (AID 488924)
Conditions: parental HEK293, membrane potential dye fluorescence; at 10 µM

| Structure (SMILES) | membrane potential signal change | outcome |
| --- | --- | --- |
| Cc1cccc(NC(=S)NCCN(C2CCCCC2)C2CCCC2)c1 | 129% (active) | – |
| Cc1cc(N2CCN(S(=O)(=O)c3ccc(C)c(C)c3)CC2)c2ccccc2n1 | – | inactive |
| N=c1c2c3c(sc2ncn1CCCN1CCOCC1)CCCCC3 | – | inactive |
| CCCCc1nc(NCCN)c(C#N)c2c1CSC(C)(C)C2 | – | inactive |
| OCCC1CN(Cc2ccc3nsnc3c2)CCN1C1CCCCC1 (configuration not stated) | 109% (active) | – |
| CCN(CC)S(=O)(=O)c1ccc(N2CC(C(=O)NCc3cccnc3)CC2=O)cc1 (configuration not stated) | – | inactive |
| Nc1ccc(C(=O)N2CCN(S(=O)(=O)c3ccc(Cl)cc3)CC2)cc1[N+](=O)[O-] | – | inactive |
| CCC(C)NCCOCCOc1ccc(Br)cc1C (configuration not stated) | 94% (active) | – |
| N=c1n(CCc2ccccc2)c2ccccc2n1Cc1ccccc1F | 129% (active) | – |
| Cc1cccn2c(=O)c3cc(C#N)c(=O)n(CCCN4CCOCC4)c3nc12 | -248% (active) | – |
| O=C(CN1CCCCCC1)N1c2ccccc2Sc2ccc(C(F)(F)F)cc21 | 122% (active) | – |
| CN1CCN(c2ccc([N+](=O)[O-])c(Sc3nc4ccccc4[nH]3)c2)CC1 | -66.5% (active) | – |
| O=S(=O)(c1cccc(Cn2nnc(-c3ccc(F)cc3)n2)c1)N1CCOCC1 | – | inactive |
| Cn1c(/C(C#N)=C2/CCCCCN2)nc2ccccc21 | – | inactive |
| CC(C)C(c1nnnn1CCc1ccccc1)N1CCN(C(=O)c2ccco2)CC1 (configuration not stated) | 153% (active) | – |
| CCC(C)(C)NC(=O)CN(C(=O)CCC(=O)Nc1nccs1)c1ccc2c(c1)OCO2 | – | inactive |
| COc1ccc(-c2nnc(NC(=O)CS(=O)(=O)c3ccc(Cl)cc3)o2)c(OC)c1 | 86% (active) | – |
